Our source for the growth inhibition, inhibition and outcome values is PubChem BioAssay.

Structures are written as SMILES. Unmarked numbers belong to inactive results. For some of these results: Entries with a potency or affinity are not part of this list. Active and inactive are the calls of the source. Unless noted, no rule for the calls is given here.

Assay [1] in a line: antimalarial activity against Dd2 strain (AID 2302;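 active = growth inhibition above 50% at the single 2 µM test dose, taken to imply half-maximal potency below 2 µM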;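 also: 0% = DMSO untreated growth and 100% = chloroquine plus artemisinin killed control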). Particulars: P. falciparum Dd2 in RBCs, LDH growth readout, 72 h; at 2 µM; stronger effect = higher value.
Assay [2] is described as follows: human hepatoma cell viability loss – ATP luminescence, cytotoxicity control for P. falciparum antimalarial project, primary screen (AID 2303;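 active = inhibition above 50%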;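 also: 0% = DMSO wells and 100% = digitonin-killed cells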). Particulars: HepG2 viability, 24-48 h, at 10 µM, stronger effect = higher value.
The target in assay [3] is L-lactate dehydrogenase (Plasmodium falciparum (isolate CDC / Honduras)) (UniProt Q27743). The experiment in a line: PfLDH activity inhibition – cell lysate, 3D7 strain, counter-screen for P. falciparum growth inhibition project (AID 2304).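 Also: 0% = vehicle and 100% = reference inhibitor.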 Particulars: P. falciparum 3D7 crude extract, LDH APAD/NBT absorbance; at 2 µM; stronger effect = higher value. (Counterscreens check selectivity or assay interference.)
Sequence of L-lactate dehydrogenase (Plasmodium falciparum (isolate CDC / Honduras)) (Q27743 whole entry, looked up): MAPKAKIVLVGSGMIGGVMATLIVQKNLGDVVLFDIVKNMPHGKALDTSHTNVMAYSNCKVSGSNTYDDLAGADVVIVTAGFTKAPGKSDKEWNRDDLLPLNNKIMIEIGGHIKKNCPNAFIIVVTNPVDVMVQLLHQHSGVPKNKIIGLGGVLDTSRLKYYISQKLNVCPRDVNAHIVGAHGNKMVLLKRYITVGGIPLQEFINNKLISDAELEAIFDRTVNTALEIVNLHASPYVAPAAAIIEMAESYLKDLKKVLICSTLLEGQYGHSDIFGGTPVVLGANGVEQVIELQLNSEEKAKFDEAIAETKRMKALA

Assay [4] is described as follows: inhibition of 3D7 malaria parasite growth – strain 3D7 (AID 2306).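 Also: 0% = DMSO wells and 100% = chloroquine plus artemisinin control wells.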 Particulars: P. falciparum 3D7 erythrocytic growth, LDH absorbance, 72 h; at 2 µM; stronger effect = higher value.
In assay [5] the target is Calcium-dependent protein kinase 1 (Plasmodium falciparum (isolate 3D7)) (UniProt P62344). Kind of assay: PfCDPK1 kinase inhibitors, biochemical, TCAMS library (AID 1159585; cut-off not given, nearly all actives have IC50 up to about 0.98 µM;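 also: inhibitors leave more ATP so luminescence rises with inhibition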). Particulars: recombinant PfCDPK1, Kinase-Glo ATP depletion luminescence. Background: Kinase-Glo measures the ATP left after a reaction by luminescence.
Sequence of Calcium-dependent protein kinase 1 (Plasmodium falciparum (isolate 3D7)) (P62344 whole entry, looked up): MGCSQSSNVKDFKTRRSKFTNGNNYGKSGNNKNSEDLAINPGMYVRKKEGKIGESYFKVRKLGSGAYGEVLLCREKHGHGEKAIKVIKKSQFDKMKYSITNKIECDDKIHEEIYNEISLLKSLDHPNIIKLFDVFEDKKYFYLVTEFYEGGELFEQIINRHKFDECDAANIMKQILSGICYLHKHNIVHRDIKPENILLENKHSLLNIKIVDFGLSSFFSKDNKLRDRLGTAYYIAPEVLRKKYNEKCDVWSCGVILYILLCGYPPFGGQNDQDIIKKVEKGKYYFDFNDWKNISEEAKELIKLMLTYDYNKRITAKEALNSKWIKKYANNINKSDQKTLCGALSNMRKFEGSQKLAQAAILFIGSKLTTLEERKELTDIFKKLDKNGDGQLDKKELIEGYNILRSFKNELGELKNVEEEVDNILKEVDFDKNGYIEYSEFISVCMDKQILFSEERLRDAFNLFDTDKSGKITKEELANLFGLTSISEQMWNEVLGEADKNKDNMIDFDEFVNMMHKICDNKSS
Assay [6] has as its target Plasmodium falciparum protein kinase 6 (PK6, PF3D7_1337100) (UniProt Q8IDW1). Kind of assay: PfPK6 kinase inhibitors, biochemical, TCAMS library (AID 1159586). Particulars: recombinant PfPK6, Kinase-Glo ATP depletion luminescence.
For assay [7], the target named is Protein kinase 7 (PK7), Plasmodium falciparum 3D7 (PF3D7_0213400) (UniProt Q7YTF7). The experiment in a line: inhibition of Plasmodium PK7 catalytic activity – biochemical, TCAMS antimalarial set, Kinase-Glo luminescence (AID 1159587). Particulars: recombinant PfPK7, Kinase-Glo ATP depletion luminescence.
Sequence of Protein kinase 7 (PK7), Plasmodium falciparum 3D7 (PF3D7_0213400) (Q7YTF7 1-343): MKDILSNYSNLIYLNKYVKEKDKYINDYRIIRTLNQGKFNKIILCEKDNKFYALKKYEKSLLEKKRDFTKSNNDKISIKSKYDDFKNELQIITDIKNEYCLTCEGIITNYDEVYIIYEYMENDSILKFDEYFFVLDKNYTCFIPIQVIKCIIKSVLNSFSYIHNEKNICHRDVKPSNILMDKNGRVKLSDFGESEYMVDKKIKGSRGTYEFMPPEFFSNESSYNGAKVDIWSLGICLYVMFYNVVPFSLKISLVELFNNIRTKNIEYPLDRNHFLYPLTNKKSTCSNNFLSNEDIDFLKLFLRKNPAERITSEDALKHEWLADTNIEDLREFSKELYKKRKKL
For assay [8], the target named is Calcium-dependent protein kinase 4 (Plasmodium falciparum (isolate 3D7)) (UniProt Q8IBS5). The experiment in a line: PfCDPK4 kinase inhibitors, biochemical, TCAMS library (AID 1159588; cut-off not given, nearly all actives have IC50 up to about 0.91 µM). Particulars: recombinant PfCDPK4, Kinase-Glo ATP depletion luminescence.
Sequence of Calcium-dependent protein kinase 4 (Plasmodium falciparum (isolate 3D7)) (Q8IBS5 whole entry, looked up): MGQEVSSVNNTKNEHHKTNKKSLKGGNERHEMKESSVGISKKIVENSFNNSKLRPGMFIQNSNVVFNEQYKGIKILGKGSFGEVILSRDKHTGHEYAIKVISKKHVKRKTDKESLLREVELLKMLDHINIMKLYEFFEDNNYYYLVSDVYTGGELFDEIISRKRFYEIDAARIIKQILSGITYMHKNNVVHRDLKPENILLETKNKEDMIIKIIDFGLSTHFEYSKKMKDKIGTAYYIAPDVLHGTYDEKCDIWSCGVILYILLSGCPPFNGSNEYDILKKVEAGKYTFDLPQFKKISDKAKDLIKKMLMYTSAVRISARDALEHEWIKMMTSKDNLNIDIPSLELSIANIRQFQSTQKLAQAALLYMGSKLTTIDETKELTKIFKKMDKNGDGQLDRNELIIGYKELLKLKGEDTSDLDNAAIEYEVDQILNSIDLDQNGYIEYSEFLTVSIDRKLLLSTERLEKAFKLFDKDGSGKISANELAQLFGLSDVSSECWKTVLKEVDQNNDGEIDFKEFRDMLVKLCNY

Sequence of Plasmodium falciparum protein kinase 6 (PK6, PF3D7_1337100) (Q8IDW1 1-305): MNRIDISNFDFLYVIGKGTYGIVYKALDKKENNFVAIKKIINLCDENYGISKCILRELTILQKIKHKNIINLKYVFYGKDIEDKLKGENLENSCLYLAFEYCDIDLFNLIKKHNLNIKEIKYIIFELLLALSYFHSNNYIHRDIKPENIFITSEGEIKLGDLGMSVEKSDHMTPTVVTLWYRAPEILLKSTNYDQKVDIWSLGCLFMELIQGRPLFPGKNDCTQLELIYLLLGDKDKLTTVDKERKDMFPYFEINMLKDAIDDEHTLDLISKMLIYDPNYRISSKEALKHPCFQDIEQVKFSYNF

Take `O=C(/C=C/c1ccccc1)N1CCOC(CCN2CCC(c3ccccc3)CC2)(c2ccc(Cl)c(Cl)c2)C1` (stereo not given): the growth inhibition in assay [1] was 63% (active); in assay [4], 89% (active). The inhibition (commonly the relative decrease from the control value, in per cent) is 4% in assay [2] and 2% in assay [3]. In addition, the outcome in assay [5], in assay [6], in assay [7] and in assay [8] was inactive.
`COc1cc2c(C3CCN(CC4CCN(C(=O)/C=C/c5ccc(Cl)c(Cl)c5)CC4)CC3)c[nH]c2cn1`: the values for the growth inhibition in assay [1] and in assay [4] were 88% (active) and 101% (active), respectively. Also, the figures for the inhibition in assay [2] and in assay [3] were 27% and -1%, respectively. In addition, the result in assay [5], in assay [6], in assay [7] and in assay [8] was inactive.
Consider `Nc1nc2c(cnn2CCCCCCCP(=O)(O)O)c(=O)[nH]1`, for which the values for the growth inhibition in assay [1] and in assay [4] were 91% (active) and 94% (active), respectively. In addition, the inhibition in assay [2] is -3%; in assay [3], 4%. Moreover, the outcome in assay [5], in assay [6], in assay [7] and in assay [8] was inactive.
As to `O=C(/C=C/c1ccc(Cl)c(Cl)c1)NCCCCCN1CCC(NC(=O)Nc2cccc(Cl)c2F)CC1`, the results for the growth inhibition in assay [1] and in assay [4] were 30% and 101% (active), respectively. The inhibition in assay [2] is 75% (active); in assay [3], 4%. The outcome in assay [5], in assay [6], in assay [7] and in assay [8] was inactive.
As to `O=C(CC(=O)C(F)(F)F)c1ccccc1[N+](=O)[O-]`, the growth inhibition is 95% (active) in assay [1] and 97% (active) in assay [4]. Moreover, the inhibition was 65% (active) in assay [2] and -6% in assay [3]. The outcome in assay [5], in assay [6], in assay [7] and in assay [8] was inactive.
For the molecule `O=C(c1cccc(-c2noc(C(F)(F)F)n2)c1)N1CCN(c2ccncc2)CC1`, the values for the growth inhibition in assay [1] and in assay [4] were 56% (active) and 90% (active), respectively. Moreover, the figures for the inhibition in assay [2] and in assay [3] were 14% and 3%, respectively. In addition, the outcome in assay [5], in assay [6], in assay [7] and in assay [8] was inactive.
`CCc1ccc(CN2CCC(NC(=O)c3cc(-c4ccc(N(C)C)cc4)cs3)C2)cc1` (stereo not given): the growth inhibition is 7% in assay [1] and 90% (active) in assay [4]. Also, the inhibition is 29% in assay [2] and 3% in assay [3]. Further, the result in assay [5], in assay [6], in assay [7] and in assay [8] was inactive.
For `COc1cccc(CNC(=O)[C@@H]2CN(C(=O)c3ccccc3)CCN2)c1`, the results for the growth inhibition in assay [1] and in assay [4] were -1% and 92% (active), respectively. Besides, the inhibition in assay [2] was 4%; in assay [3] it was -2%. Moreover, the result in assay [5], in assay [6], in assay [7] and in assay [8] was inactive.
`Cc1nnsc1C(=O)Nc1ccc(-c2cccc(-c3nc4c(C)cccc4[nH]3)c2)cc1`: the growth inhibition in assay [1] is 47%; in assay [4], 98% (active). In addition, the inhibition in assay [2] was 23%; in assay [3], 4%. Moreover, the result in assay [5], in assay [6], in assay [7] and in assay [8] was inactive.
On to `O=C(NCCN1CCCC1)c1cc(-c2ccc(Cl)c(O)c2)c(-c2ccncc2)o1`, for which the growth inhibition in assay [1] was -5%; in assay [4], 92% (active). Also, the values for the inhibition in assay [2] and in assay [3] were -23% and 0%, respectively. The result in assay [5], in assay [6], in assay [7] and in assay [8] was inactive.
Take `CCC1(CC)CN(c2ccccc2)c2ccc(O)cc2S(=O)(=O)C1CC(C)C` (stereo not given): the growth inhibition in assay [1] is 89% (active); in assay [4] it was 96% (active). In addition, the inhibition was -7% in assay [2] and 2% in assay [3]. Besides, the result in assay [5], in assay [6], in assay [7] and in assay [8] was inactive.
Take `CC1CN(Cc2ccc(C#N)cc2)CCN1c1ccc(NC(=O)c2cccs2)cc1` (stereo not given): the growth inhibition is 89% (active) in assay [1] and 93% (active) in assay [4]. For the same molecule, the inhibition in assay [2] was 8%; in assay [3], 2%. In addition, the result in assay [5], in assay [6], in assay [7] and in assay [8] was inactive.
Consider `c1ccc2c(C3CCN(CCCCOc4ccc5c(c4)CCN(CC4CC4)CC5)CC3)c[nH]c2c1`, for which the growth inhibition in assay [1] was 97% (active); in assay [4], 99% (active). For the same molecule, the inhibition was 74% (active) in assay [2] and -8% in assay [3]. The outcome in assay [5], in assay [6], in assay [7] and in assay [8] was inactive.
Consider `CCCCCCCNc1cc(C)nc2ccc(OC)cc12`, for which the growth inhibition is 100% (active) in assay [1] and 101% (active) in assay [4]. Moreover, the inhibition was 30% in assay [2] and -2% in assay [3]. Further, the result in assay [5], in assay [6], in assay [7] and in assay [8] was inactive.
Take `O=C(/C=C/c1ccc(Cl)c(Cl)c1)NCCCCCN1CCCN(C(=O)Nc2cccc(C(F)(F)F)c2)CC1`: the growth inhibition is -2% in assay [1] and 96% (active) in assay [4]. Further, the inhibition in assay [2] is 45%; in assay [3], 1%. For the same molecule, the outcome in assay [5], in assay [6], in assay [7] and in assay [8] was inactive.
Turning to `Oc1ccc(CCNc2nc(NCc3cccc(OCc4cccc(F)c4)c3)nc(N3CCNCC3)n2)cc1`, the growth inhibition was -7% in assay [1] and 86% (active) in assay [4]. Also, the inhibition in assay [2] is 27%; in assay [3] it was -3%. In addition, the outcome in assay [5], in assay [6], in assay [7] and in assay [8] was inactive.
For `Cc1cc(N[C@@H](CC(C)C)C(=O)NCCOc2ccccc2)nc(NCC2CCCCC2)n1`, the growth inhibition in assay [1] is 53% (active); in assay [4] it was 97% (active). For the same molecule, the inhibition is 24% in assay [2] and -1% in assay [3]. In addition, the result in assay [5], in assay [6], in assay [7] and in assay [8] was inactive.
Regarding `Cc1cccc2[nH]c(-c3ccc(-c4ccc(CNCc5ccc(S(C)(=O)=O)cc5)cc4)cc3)nc12`, the growth inhibition in assay [1] is 38%; in assay [4], 93% (active). Moreover, the results for the inhibition in assay [2] and in assay [3] were 19% and -1%, respectively. The result in assay [5], in assay [6], in assay [7] and in assay [8] was inactive.
`Cc1[nH]c(C)c(-c2ccc(-c3ccc(Cl)cc3)cc2)c(=O)c1Cl`: the growth inhibition in assay [1] and in assay [4] was 96% (active) each time. For the same molecule, the inhibition was -9% in assay [2] and -6% in assay [3]. For the same molecule, the result in assay [5], in assay [6], in assay [7] and in assay [8] was inactive.
For the molecule `CCCN(CCCN(CCCN(CCC)C(C)C)c1cc(C)nc(Nc2ccc(Cl)cc2)n1)C(C)C`, the growth inhibition in assay [1] was 99% (active); in assay [4], 102% (active). Also, the values for the inhibition in assay [2] and in assay [3] were 39% and 0%, respectively. Moreover, the outcome in assay [5], in assay [6], in assay [7] and in assay [8] was inactive.
